Source: PubChem BioAssay (NCI)
The panel holds about 79,000 compounds, 15% with a hit somewhere; the sample as a whole holds those more often. Active and inactive are the calls of the source. Rule as the data show it: active = growth inhibition above about 70%; inactive = the rest.

Assay: NCI Yeast Anticancer Drug Screen. Data for the mlh1 rad18 strain (AID 175)
Conditions: S. cerevisiae mlh1 rad18 strain growth inhibition; at 50.0 µM; hits give high values
Summary of the method: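 Test agents were incubated with a yeast strain of defined genotype (DNA damage repair defect). Inhibition of growth was derived by comparison with vehicle-exposed cultures.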

Structure (SMILES)	growth inhibition
CC(=O)Sc1ccc(Br)cc1	71.2% (active)
CC(C)OCc1cccc2ccnc(COC(C)C)c12	25.1% (inactive)
Nc1ccc2c(c1)C(=O)c1ccccc1-2	14.2% (inactive)
O=C1Nc2ccc([N+](=O)[O-])c3c([N+](=O)[O-])ccc1c23	90.7% (active)
Cc1ccc(NC(=O)Oc2ccc(C(C)(C)C)cc2Br)cc1NC(=O)Oc1ccc(C(C)(C)C)cc1Br	79.2% (active)
O=C1C(Cl)=C(Nc2ccc(S(=O)(=O)O)cc2)C(=O)c2ccccc21	99.4% (active)
N/C(=N\OC(=O)Nc1ccccc1)c1ccccc1	58.6% (inactive)
O=C1c2ccccc2C(=O)c2cc(N3C(=O)C=CC3=O)ccc21	91.5% (active)
CCCCN=C(c1ccc(O)cc1)c1ccc(OC)cc1O	36% (inactive)
Cc1ccc(S(=O)(=O)c2cc(O)c(O)c3ccc(Br)cc23)cc1	97.9% (active)
CC(C)(C)NC(=S)N/N=C/c1cc(Cl)cc(Cl)c1O	80.7% (active)
Oc1ccc2c(c1)OCC1c3ccccc3OC21 (stereo not given)	76.7% (active)
OCCSC(=S)Nc1ccc(Cl)c(Cl)c1	99.5% (active)
CCCC[N-]CC(O)C[NH-].O=C(O)CC(=O)O.[Pt+2] (stereo not given)	29.9% (inactive)
N=C(N)c1cccc(-c2ccc(-c3ccccc3)o2)c1	97% (active)
C#CC(CC(C)C)(CC(C)C)OC(=O)Nc1ccccc1	97.3% (active)
CCCCOc1ccc(-c2c(COC(=O)NC)c(COC(=O)NC)c(C)n2C)cc1	88.2% (active)
O=C(Nc1cccc2ccccc12)OCCCCCCl	97.4% (active)
C=CCOc1ccc(/C=N/NC(N)=S)cc1	52.1% (inactive)
Fc1ccc2[nH]ccc2c1	49.3% (inactive)

Structure (SMILES)	growth inhibition
C=C1C(=O)[C@]23C[C@H]1CC[C@H]2[C@@]12CO[C@@H](O)[C@@H]1C(C)(C)[C@@H](O)C[C@@H]2OC3=O	24.4% (inactive)
N#Cc1ccc([N+](=O)[O-])cc1C#N	99.5% (active)
N=C(N)c1ccc(Oc2ccc(Oc3ccc(C(=N)N)cc3)cc2)cc1	81.5% (active)
CCC=Nc1c(O)cc(-c2ccccc2)n(C)c1=O	60.5% (inactive)
COc1ccc(CN2CCCN(Cc3ccc(OC)cc3OC)C2c2cc(Cl)ccc2O)c(OC)c1	42% (inactive)
CCN(CC)c1ccc(/C=C2/C[N+](C)(C)C/C(=C/c3ccc(N(CC)CC)cc3)C2=O)cc1	82.2% (active)
O=P1(Cc2ccccc2)c2ccccc2-c2ccccc21	84.3% (active)
CN(C)CCCNc1cc(O)c2c(c1O)C(=O)c1ccccc1C2=O	99% (active)
CCCCC#CC(=O)OCCCCC	-16.4% (inactive)
CCCCCCN(CCCCCC)CCC(=O)c1ccc2cc(Cl)c3ccccc3c2c1	87.8% (active)
CC(C)C1=C2CCC3(C)C(CCC4C5C6OCC5(CCC6(C)C)CCC43C)C2(C)CC1 (stereo not given)	65.5% (inactive)
O=C(CC(O)(CC(=O)OCc1ccccc1)C(=O)OCc1ccccc1)OCc1ccccc1	99% (active)
CCc1c(C)[nH]c2c([N+](=O)[O-])cccc12	94.8% (active)
CSc1ncc2c(n1)-c1ccccc1OC2NC1CC1 (stereo not given)	-7.35% (inactive)
CC(C)c1cc(O)c2c(c1O)C1CC3C(C)(C)CCC[C@]23C(=O)O1 (stereo not given in full)	96.2% (active)
O=C1C(=O)c2cc(Br)cc([N+](=O)[O-])c2-c2ccc(Br)cc21	98.4% (active)
NSc1ccccn1	96.7% (active)
CCCCCCCCCCCCOC(=O)C[n+]1cccc(C(=O)Nc2ccccc2)c1	99.2% (active)
NC(=S)SCCC(=O)O	2.85% (inactive)
O=C(O)Cc1ccc2c3c(cccc13)CC2	92.8% (active)
